This is a sample that favours compounds with a hit; in the whole collection about 6.7% have one here.
Pf Dd2 growth: P. falciparum Dd2 growth inhibitors, primary screen, SYBR Green fluorescence, single dose replicates; activity change, % at 10 µM; 72 h; active compounds read low; 94,000 compounds, 2.3% hits; in the data active = activity change below about -80%
T cruzi growth: T. cruzi intracellular proliferation inhibitors, primary screen, cell-based, beta-gal Tulahuen parasites, NIH3T3 host, luminescence; T. cruzi beta-gal in NIH3T3, GalScreen luminescence, 90 h; 77,000 compounds, 5.9% hits; inhibition, % at 8.34 µM;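 active = mean inhibition above about 93%, with at least 55% of replicates each passing it, limit read from the data, passing the limit was not always enough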
C diff growth: C. difficile growth inhibitors, primary screen, HTS | Clostridium difficile clinical isolate growth, OD600, 24 h; active compounds read low | 86,000 compounds, 0.25% hits | growth activity, negative = inhibition, % at 16 µg/mL (by protocol);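 active = mean growth activity at or below -80% and every replicate also at or below -80%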
Each line names hits and unclear results; the compound was inactive in the other large screens; ! = not active in a repeat.

CC(C)CC#Cc1ccc2c(c1)O[C@@H](CN(C)Cc1cccnc1)[C@H](C)CN([C@@H](C)CO)S2(=O)=O	none (no result: Pf Dd2 growth)
O=C(c1ccccc1)N1CC2(C1)[C@@H](c1ccccc1)[C@@H](CO)N2Cc1cccnc1	none (no result: T cruzi growth)
C[C@@H]1CCCCO[C@@H](CN(C)CC2CCCCC2)[C@H](C)CN([C@@H](C)CO)C(=O)c2cc(NC(=O)Nc3cccc4ccccc34)ccc2O1	none
CCCN(C)C[C@H]1OCCCC[C@H](C)Oc2ccc(NC(=O)c3ccncc3)cc2C(=O)N([C@H](C)CO)C[C@H]1C	Pf Dd2 growth -85.8
CC(C)C#Cc1ccc([C@H]2[C@H]3CN(C(=O)c4ccccn4)CC(=O)N3[C@H]2CO)cc1	none (no result: T cruzi growth)
CN(C)C(=O)c1cccc(-c2ccc([C@@H]3[C@H](CO)N4C(=O)CN(C(=O)C5CCC5)C[C@@H]34)cc2)c1	none (no result: T cruzi growth)
C[C@@H]1CN([C@H](C)CO)C(=O)c2cc(NS(C)(=O)=O)ccc2O[C@H]1CN(C)Cc1ccc(Oc2ccccc2)cc1	none
C[C@H]1CCCCO[C@H](CN(C)S(=O)(=O)c2ccc(Cl)cc2)[C@@H](C)CN([C@@H](C)CO)C(=O)c2cc(NC(=O)c3ccncc3)ccc2O1	none
CCC(=O)N1[C@@H]2Cn3c(ccc(/C=C/c4ccccc4)c3=O)[C@H]1[C@@H](C(=O)N(C)C)[C@@H]2CO	none
COc1ccc(S(=O)(=O)N(C)C[C@H]2OCCCC[C@H](C)Oc3ccc(NC(=O)Nc4cccc5ccccc45)cc3C(=O)N([C@@H](C)CO)C[C@H]2C)cc1	Pf Dd2 growth -83.5
CCCC#Cc1ccc([C@H]2[C@@H](CO)N(C(=O)C3CCCCC3)[C@H]2C#N)cc1	Pf Dd2 growth -85.6
C[C@H]1CN([C@@H](C)CO)S(=O)(=O)c2ccc(/C=C/c3ccccc3)cc2O[C@@H]1CN(C)C(=O)c1ccccc1	T cruzi growth 125.1
CO[C@H](CN(C)S(=O)(=O)c1cccc(Cl)c1)[C@@H](C)CN(C(=O)Nc1ccccc1F)[C@@H](C)CO	none (no result: C diff growth)
Fc1cccc(CN2C[C@@H]3N[C@H](C2)C3c2ccc(/C=C/c3ccccc3)cc2)c1 (stereo partly drawn)	C diff growth -99.8! (no result: T cruzi growth)
C[C@H]1CN([C@@H](C)CO)C(=O)c2cccc(NS(=O)(=O)c3ccc(Cl)cc3)c2O[C@@H]1CN(C)C(=O)Nc1ccccc1	none
CCC(=O)N1[C@H](CO)[C@@H](c2ccccc2-c2cccc(C)c2)[C@@H]1C#N	Pf Dd2 growth -86.3 (no result: T cruzi growth)
C[C@@H]1CCCCO[C@@H](CN(C)S(=O)(=O)c2ccccc2)[C@H](C)CN([C@@H](C)CO)C(=O)c2cc(NC(=O)Nc3ccccc3)ccc2O1	none (no result: C diff growth)
O=C(C[C@@H]1CC[C@@H]2[C@H](COC[C@@H](O)CN2C(=O)Nc2ccc(Cl)c(Cl)c2)O1)NC1CCC1	C diff growth -98 (no result: Pf Dd2 growth)
C[C@@H]1CN([C@H](C)CO)C(=O)c2cc(-c3ccccc3)cnc2O[C@@H]1CN(C)Cc1cccnc1	none
Cc1ccc(S(=O)(=O)Nc2ccc3c(c2)C(=O)N([C@@H](C)CO)C[C@@H](C)[C@H](CN(C)CC2CCCCC2)OCCCC[C@H](C)O3)cc1	none
C[C@@H]1CN([C@H](C)CO)C(=O)c2cc(NC(=O)Nc3ccccc3)ccc2O[C@@H](C)CCCCO[C@H]1CN(C)Cc1ccc(Cl)c(Cl)c1	Pf Dd2 growth -86
O=C(Nc1ccccc1)N1CCCCN2[C@H](CO)[C@@H](c3ccc(C#Cc4cccnc4)cc3)[C@@H]2C1	none
C[C@H](CO)N1C[C@H](C)[C@H](CN(C)C(=O)Cc2ccncc2)Oc2cc(C#CC3CCCCC3)ccc2S1(=O)=O	Pf Dd2 growth -86.0 (no result: C diff growth)
C[C@@H]1CN([C@@H](C)CO)C(=O)c2cc(NC(=O)Nc3cccc4ccccc34)ccc2O[C@@H](C)CCCCO[C@@H]1CN(C)C	Pf Dd2 growth -87
C[C@@H]1CCCCO[C@@H](CN(C)S(=O)(=O)c2ccc(Cl)cc2)[C@H](C)CN([C@H](C)CO)C(=O)c2cc(NC(=O)c3ccccc3)ccc2O1	Pf Dd2 growth -85
CC(C)(O)C#Cc1cccc(-c2nc(C(=O)N[C@@H]3CCN(Cc4ccccc4)C3)cc3c2[C@H](CCO)N(S(=O)C(C)(C)C)C3)c1 (stereo partly drawn)	Pf Dd2 growth -82.3 (no result: T cruzi growth)
COc1ccc2c3c(n(C)c2c1)[C@@H](CO)N(C(=O)c1ccc(F)cc1)CC31CCN(C(=O)Nc2ccc(F)cc2)CC1	Pf Dd2 growth -86.7 (no result: T cruzi growth)
CC(C)C(=O)Nc1ccc2c(c1)C(=O)N(C)[C@@H]1CC[C@H](CC(=O)N[C@@H](C)c3ccccc3)O[C@@H]1CO2	none
COc1cccc(CN2C[C@@H]3N[C@H](C2)C3c2ccc(-c3ccncc3)cc2)c1 (stereo partly drawn)	Pf Dd2 growth -88.9! (no result: T cruzi growth)
O=C(O)[C@H]1[C@H](CO)[C@H]2Cn3c(ccc(C4=CCCCC4)c3=O)[C@H]2N1C(=O)c1ccccc1F	none
COc1ccccc1NC(=O)N[C@@H]1C=C[C@@H](CC(=O)N2CCC(Cc3ccccc3)CC2)O[C@@H]1CO	none (no result: T cruzi growth)
C[C@H](CO)N1C[C@H](C)[C@H](CN(C)C(=O)Nc2ccc(F)cc2)OCCCC[C@H](C)Oc2ccc(NS(=O)(=O)c3ccccc3)cc2C1=O	none
O=C(C[C@H]1CC[C@@H]2[C@H](COC[C@@H](O)CN2C(=O)Nc2ccc(F)cc2)O1)NCCCN1CCOCC1	none
C[C@@H]1CN([C@H](C)CO)C(=O)c2cccc(NC(=O)c3nc4ccccc4s3)c2O[C@@H]1CN(C)S(=O)(=O)c1cn(C)cn1	none (no result: C diff growth)
C[C@@H]1CN([C@H](C)CO)C(=O)c2cc(NC(=O)Cc3ccccc3)ccc2O[C@@H](C)CCCCO[C@@H]1CN(C)C(=O)Nc1cccc2ccccc12	Pf Dd2 growth -92
Cc1noc(C)c1NC(=O)N(C)C[C@H]1Oc2c(NC(=O)CCCCCC(=O)Nc3ccccc3N)cccc2C(=O)N([C@@H](C)CO)C[C@H]1C	Pf Dd2 growth -86 (no result: T cruzi growth)
OC[C@H]1[C@H](c2ccc(C#CC3CC3)cc2)[C@@H]2CN(CCC(F)(F)F)CCCCN12	none
COc1ccc2c3c(n(C)c2c1)[C@@H](CO)N(Cc1ccc2c(c1)OCO2)CC31CN(C(=O)c2ccc3c(c2)OCO3)C1	Pf Dd2 growth -85 (no result: T cruzi growth)
CNC[C@@H]1OCCCC[C@H](C)Oc2ccc(NC(=O)Nc3ccc4c(c3)OCO4)cc2C(=O)N([C@@H](C)CO)C[C@@H]1C	none
COc1ccc(S(=O)(=O)Nc2ccc3c(c2)CC(=O)N([C@H](C)CO)C[C@H](C)[C@@H](CN(C)S(=O)(=O)c2ccc(F)cc2)O3)cc1	none
C[C@@H](NC(=O)C[C@@H]1CC[C@@H](NC(=O)c2cccnc2)[C@@H](CO)O1)c1ccccc1	none (no result: C diff growth)

Screens from PubChem.
